From PMC12820563, “FoxP3 forms a head-to-head dimer in vivo and stabilizes its multimerization on adjacent microsatellites” come the findings set out here.

Whole data set: some 16,000 sequences, median “rpm ratio (pull-down/input)” near 0.94, cut for the highest 2% near 1.7. The full list was thinned out, with the highest values kept by preference.

The assay has as its target T1, MBP-FoxP1dN (Mus musculus, UniProt P58462 326-579).
T1 sequence: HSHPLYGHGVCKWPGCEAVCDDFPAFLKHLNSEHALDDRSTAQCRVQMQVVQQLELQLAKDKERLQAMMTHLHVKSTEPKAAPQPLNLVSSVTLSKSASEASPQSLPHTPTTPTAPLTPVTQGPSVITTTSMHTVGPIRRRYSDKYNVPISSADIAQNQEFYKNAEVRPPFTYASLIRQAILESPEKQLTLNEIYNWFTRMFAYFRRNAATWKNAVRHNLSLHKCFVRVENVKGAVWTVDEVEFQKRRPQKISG
As to the kind of experiment: PD-seq (MBP pull-down with sequencing); 20 mM Tris-HCl pH 7.5, 100 mM NaCl, 1.5 mM MgCl2, 0.4 uM protein, 0.1 uM dsDNA library, 30 min, room temperature, amylose pull-down; high values mean tight binding. Particulars: protein: recombinant; tags: His6-MBP; chain copies: 2; dsDNA, one strand shown. Put shortly: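 E. coli-expressed mouse FoxP3 or FoxP1 fragment, N-terminus removed and tagged with His6-MBP, was used at 0.4 µM against 0.1 µM of a Klenow-filled degenerate double-stranded DNA library. After 30 min at room temperature in Tris pH 7.5 buffer with NaCl and MgCl2, complexes were pulled down on amylose resin and washed three times. Binding is pull-down over input reads-per-million enrichment from pooled replicates of the proteinase K-released, PCR-barcoded, Illumina-sequenced DNA.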
Turning to “GATGATTGTTCTCCCAGCTGATGAATTCTGTTGATCGAGTAAACAAATTTTCCTAATCTTTCTGTTCAAGCGCCATCTAC”, the binding signal is 2.26 RPM ratio (pull-down/input).

On to “GATGATTGTTCTCCCAGCTGATGAATTGAGGTCTTCGAGTAAACAAATTTTCCTAATCTTTCTGTTCAAGCGCCATCTAC”, for which the binding signal is 0.786 RPM ratio (pull-down/input).

In the case of “GATGATTGTTCTCCCAGCTGATGAATTGTTTTCGTCGAGTAAACAAATTTTCCTAATCTTTCTGTTCAAGCGCCATCTAC”, the binding signal was 2.02 RPM ratio (pull-down/input).

For “GATGATTGTTCTCCCAGCTGATGAATTCTTTTGCTCGAGTAAACAAATTTTCCTAATCTTTCTGTTCAAGCGCCATCTAC”, the binding signal was 0.898 RPM ratio (pull-down/input).

As to “GATGATTGTTCTCCCAGCTGATGAATTTATAATATCGAGTAAACAAATTTTCCTAATCTTTCTGTTCAAGCGCCATCTAC”, the binding signal was 1.31 RPM ratio (pull-down/input).

Turning to “GATGATTGTTCTCCCAGCTGATGAATTGACATAATCGAGTAAACAAATTTTCCTAATCTTTCTGTTCAAGCGCCATCTAC”, the binding signal is 1.63 RPM ratio (pull-down/input).

Turning to “GATGATTGTTCTCCCAGCTGATGAATTAAAAACATCGAGTAAACAAATTTTCCTAATCTTTCTGTTCAAGCGCCATCTAC”, the binding signal is 2.08 RPM ratio (pull-down/input).

For “GATGATTGTTCTCCCAGCTGATGAATTCTGTTTATCGAGTAAACAAATTTTCCTAATCTTTCTGTTCAAGCGCCATCTAC”, the binding signal is 2.76 RPM ratio (pull-down/input).

For the sequence “GATGATTGTTCTCCCAGCTGATGAATTCGGCCTATCGAGTAAACAAATTTTCCTAATCTTTCTGTTCAAGCGCCATCTAC”, the binding signal is 0.817 RPM ratio (pull-down/input).

On to “GATGATTGTTCTCCCAGCTGATGAATTGGTGTTATCGAGTAAACAAATTTTCCTAATCTTTCTGTTCAAGCGCCATCTAC”, for which the binding signal is 1.9 RPM ratio (pull-down/input).

On to “GATGATTGTTCTCCCAGCTGATGAATTTATTGGCTCGAGTAAACAAATTTTCCTAATCTTTCTGTTCAAGCGCCATCTAC”, for which the binding signal is 1.09 RPM ratio (pull-down/input).

For the sequence “GATGATTGTTCTCCCAGCTGATGAATTCCTCTGATCGAGTAAACAAATTTTCCTAATCTTTCTGTTCAAGCGCCATCTAC”, the binding signal is 0.844 RPM ratio (pull-down/input).

Take “GATGATTGTTCTCCCAGCTGATGAATTAAAATATTCGAGTAAACAAATTTTCCTAATCTTTCTGTTCAAGCGCCATCTAC”: the binding signal was 1.1 RPM ratio (pull-down/input).

In the case of “GATGATTGTTCTCCCAGCTGATGAATTCTCTTATTCGAGTAAACAAATTTTCCTAATCTTTCTGTTCAAGCGCCATCTAC”, the binding signal is 0.995 RPM ratio (pull-down/input).

Turning to “GATGATTGTTCTCCCAGCTGATGAATTTTTATGTTCGAGTAAACAAATTTTCCTAATCTTTCTGTTCAAGCGCCATCTAC”, the binding signal was 1.37 RPM ratio (pull-down/input).

For the sequence “GATGATTGTTCTCCCAGCTGATGAATTATGTGTTTCGAGTAAACAAATTTTCCTAATCTTTCTGTTCAAGCGCCATCTAC”, the binding signal was 1.51 RPM ratio (pull-down/input).

Consider “GATGATTGTTCTCCCAGCTGATGAATTAGCCGTTTCGAGTAAACAAATTTTCCTAATCTTTCTGTTCAAGCGCCATCTAC”, for which the binding signal was 0.852 RPM ratio (pull-down/input).

As to “GATGATTGTTCTCCCAGCTGATGAATTGTATTAATCGAGTAAACAAATTTTCCTAATCTTTCTGTTCAAGCGCCATCTAC”, the binding signal was 1.24 RPM ratio (pull-down/input).

For the sequence “GATGATTGTTCTCCCAGCTGATGAATTAGTGTCGTCGAGTAAACAAATTTTCCTAATCTTTCTGTTCAAGCGCCATCTAC”, the binding signal is 0.949 RPM ratio (pull-down/input).

Consider “GATGATTGTTCTCCCAGCTGATGAATTGCGATAATCGAGTAAACAAATTTTCCTAATCTTTCTGTTCAAGCGCCATCTAC”, for which the binding signal is 1.43 RPM ratio (pull-down/input).

As for “GATGATTGTTCTCCCAGCTGATGAATTATAGTAGTCGAGTAAACAAATTTTCCTAATCTTTCTGTTCAAGCGCCATCTAC”, the binding signal is 0.985 RPM ratio (pull-down/input).

For the sequence “GATGATTGTTCTCCCAGCTGATGAATTTCGCCAGTCGAGTAAACAAATTTTCCTAATCTTTCTGTTCAAGCGCCATCTAC”, the binding signal is 0.805 RPM ratio (pull-down/input).

As for “GATGATTGTTCTCCCAGCTGATGAATTGTCGTATTCGAGTAAACAAATTTTCCTAATCTTTCTGTTCAAGCGCCATCTAC”, the binding signal is 1.14 RPM ratio (pull-down/input).

For “GATGATTGTTCTCCCAGCTGATGAATTTATGCAGTCGAGTAAACAAATTTTCCTAATCTTTCTGTTCAAGCGCCATCTAC”, the binding signal was 1.11 RPM ratio (pull-down/input).

Consider “GATGATTGTTCTCCCAGCTGATGAATTGTACACATCGAGTAAACAAATTTTCCTAATCTTTCTGTTCAAGCGCCATCTAC”, for which the binding signal was 2.11 RPM ratio (pull-down/input).

For the sequence “GATGATTGTTCTCCCAGCTGATGAATTTGGTTAGTCGAGTAAACAAATTTTCCTAATCTTTCTGTTCAAGCGCCATCTAC”, the binding signal was 0.953 RPM ratio (pull-down/input).

On to “GATGATTGTTCTCCCAGCTGATGAATTTTACACATCGAGTAAACAAATTTTCCTAATCTTTCTGTTCAAGCGCCATCTAC”, for which the binding signal was 1.11 RPM ratio (pull-down/input).

Regarding “GATGATTGTTCTCCCAGCTGATGAATTGTGCTGCTCGAGTAAACAAATTTTCCTAATCTTTCTGTTCAAGCGCCATCTAC”, the binding signal is 0.988 RPM ratio (pull-down/input).

For the sequence “GATGATTGTTCTCCCAGCTGATGAATTCCCTACCTCGAGTAAACAAATTTTCCTAATCTTTCTGTTCAAGCGCCATCTAC”, the binding signal is 0.836 RPM ratio (pull-down/input).

In the case of “GATGATTGTTCTCCCAGCTGATGAATTTCCCACTTCGAGTAAACAAATTTTCCTAATCTTTCTGTTCAAGCGCCATCTAC”, the binding signal is 0.889 RPM ratio (pull-down/input).

As to “GATGATTGTTCTCCCAGCTGATGAATTTTTATCATCGAGTAAACAAATTTTCCTAATCTTTCTGTTCAAGCGCCATCTAC”, the binding signal was 1.36 RPM ratio (pull-down/input).
